Measurements as given in PubChem BioAssay (EPA / NIEHS).
The source made the active and inactive calls. Rule for the calls: active = hit-call score of the fitted dose curve at least 0.9, where 1 is the maximum; inactive = score below 0.9.

Test: CCTE_Simmons_MITO_max_resp_rate: CCTE's HepG2 Seahorse XF Respirometric Screening Assay at Maximal Respiratory State [uncoupled], Simmons Lab (AID 2284002)
Settings: actives raise or lower the signal
Description: CCTE_Simmons_MITO is cell-based, respirometric assay using HepG2 cells and a Seahorse XF Analyzer to measure oxygen consumption rates over four temporal phases spanning a total of 72 minutes: pre-injection (pre-treatment), basal (following test compound injection), maximal (following FCCP uncoupler injection), and inhibited (following rotenone/antimycin A injection)CCTE_Simmons_MITO_max_resp_rate is one of 4 assay components calculated from the CCTE_Simmons_MITO assay. It is designed to make measurements of maximal respiration using a form of respirometric reporter, as detected with […] signals by Seahorse XF96 technology. Data from the assay component CCTE_Simmons_MITO_max_resp_rate was analyzed at the endpoint, CCTE_Simmons_MITO_max_resp_rate_OCR, with bidirectional fitting relative to DMSO as the negative control and baseline of activity. Using a type of respirometric reporter, measures of maximal respiration for gain or loss-of-signal activity can be used to understand cellular oxygen consumption as it relates to cellular respiration. To generalize the intended target to other relatable targets, this assay endpoint is annotated to the mitochondria intended target family, where the subfamily is respiration.
Test chemicals were administered as a titrated series of 7 concentrations from 125 nM up to 100 uM [final] prior to kinetic endpoint detection at 6 minute intervals [3 min mix followed by 3 minutes measure] for 72 minutes. Three biological replicates of technical singles were run for every chemical concentration tested. Dimethylsulfoxide [DMSO] was used as the vehicle control. The electron transport chain inhibitor fenpyroximate was used as the positive control for decreased basal respiration and was administered as a titrated series of 6 concentrations from 250 nM up to 2.75 uM [final] with technical triplicates for the top concentration only. The uncoupler 2,4-dintirophenol was used as the positive control for increased basal respiration and was administered as a titrated series of 6 concentrations from 938 nM up to 40 uM [final] with technical triplicates for the top concentration only. A Seahorse XF Analzyer is required to measure the response.

| Compound | outcome | AC50 |
| --- | --- | --- |
| CCN(CC)c1nc(C)cc(OP(=S)(OC)OC)n1 | inactive |  |
| Cn1c(-c2ccccc2)cc(-c2ccccc2)[n+]1C |  | 20 µM (active) |
| CC(C)(C)C(=O)C(Oc1ccc(Cl)cc1)n1cncn1 (stereo unspecified) |  | 47.2 µM (active) |
| CCSC(=O)N1CCCCCC1 | inactive |  |
| COCC(=O)N(c1c(C)cccc1C)C(C)C(=O)OC (stereo unspecified) | inactive |  |
| CC(C)N1C(=O)N(c2ccccc2)CSC1=NC(C)(C)C | inactive |  |
| Nc1c(Cl)c(F)nc(OCC(=O)O)c1Cl | inactive |  |
| Cc1c(COC(=O)[C@@H]2[C@H](/C=C(\Cl)C(F)(F)F)C2(C)C)cccc1-c1ccccc1 | inactive |  |
| CCOP(=O)(OCC)Oc1nc(Cl)c(Cl)cc1Cl |  | 49.8 µM (active) |
| CCCCC(C#N)(Cn1cncn1)c1ccc(Cl)cc1 (stereo unspecified) | inactive |  |
| CCNP(=S)(OC)O/C(C)=C/C(=O)OC(C)C (stereo unspecified) |  | 18.1 µM (active) |
| CCCCC(O)(Cn1cncn1)c1ccc(Cl)cc1Cl (stereo unspecified) |  | 60.5 µM (active) |
| O=C1C2CC=CCC2C(=O)N1SC(Cl)(Cl)Cl (stereo unspecified) |  | 67.8 µM (active) |
| CC(C)=CC1C(C(=O)OCc2coc(Cc3ccccc3)c2)C1(C)C (stereo unspecified) | inactive |  |
| CO/N=C(/C1=NOCCO1)c1ccccc1Oc1ncnc(Oc2ccccc2Cl)c1F |  | 4.35 µM (active) |
| Cc1ccc(N=CN(C)C=Nc2ccc(C)cc2C)c(C)c1 | inactive |  |
| CCN(CC)C(=O)C(C)Oc1cccc2ccccc12 (stereo unspecified) |  | 32.7 µM (active) |
| COCC(C)N(C(=O)CCl)c1c(C)csc1C (stereo unspecified) | inactive |  |
| CCOP(=S)(OCC)Oc1nc(Cl)n(C(C)C)n1 |  | 38.5 µM (active) |
| CC1(C)C(C=C(Cl)Cl)C1C(=O)OC(C#N)c1cccc(Oc2ccccc2)c1 (stereo unspecified) | inactive |  |
| COc1ccc(-c2ccccc2)cc1NNC(=O)OC(C)C | inactive |  |
